Hit rate of the full screen: of about 5,500 compounds, about 2,000 (36%) were called active. Roughly 18% stayed inconclusive and do not appear here. No stated cut-off is given here; in the data, active means normalized growth mostly below about 0.91 (no sharp cut-off); inconclusive means no clear call, values can overlap the other calls; inactive means mostly above about 0.92. The list shows a part of the results.
Experiment: chemical genetic growth profiling, strain panel (AID 1159580);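 further: tested at 20 µM; growth read once vehicle control cultures reached saturation at 30 °C; 1 = growth at the plate median or of vehicle wells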
Conditions: growth OD

Measured: normalized growth

C[C@@H](CO)NC(=O)C1C=C2c3cccc4[nH]cc(c34)C[C@H]2N(C)C1 (some centres not stated)
inactive: S. cerevisiae deletion strains, locus YJR075W, strain HOC1, stronger effect = lower value 1.03 | S. cerevisiae deletion strains, locus YKL009W, strain mrt4, stronger effect = lower value 0.976 | S. cerevisiae deletion strains, locus YKL068W, stronger effect = lower value 0.993 | S. cerevisiae deletion strains, locus YKL085W, strain MDH1 (second series), stronger effect = lower value 0.982 | S. cerevisiae deletion strains, locus YKL085W, strain MDH1, stronger effect = lower value 0.982 | S. cerevisiae deletion strains, locus YKL160W, strain elf1, stronger effect = lower value 1.04 | S. cerevisiae deletion strains, locus YKL190W, strain CNB1, stronger effect = lower value 1.01 | S. cerevisiae deletion strains, locus YKR001C, strain vps1, stronger effect = lower value 0.997 | S. cerevisiae deletion strains, locus YKR026C, strain gcn3, stronger effect = lower value 1.01 | S. cerevisiae deletion strains, locus YKR091W, strain srl3, stronger effect = lower value 1.01 | S. cerevisiae deletion strains, locus YLL001W, strain dnm1, stronger effect = lower value 1.04 | S. cerevisiae deletion strains, locus YLL026W, stronger effect = lower value 1.03 | S. cerevisiae deletion strains, locus YLL041C, strain sdh2, stronger effect = lower value 1.01 | S. cerevisiae deletion strains, locus YLR027C, strain aat2, stronger effect = lower value 1.03 | S. cerevisiae deletion strains, locus YLR039C, strain RIC1, stronger effect = lower value 1.02 | S. cerevisiae deletion strains, locus YLR058C, strain SHM2, stronger effect = lower value 1 | S. cerevisiae deletion strains, locus YLR102C, strain apc9, stronger effect = lower value 0.993 | S. cerevisiae deletion strains, locus YLR113W, strain HOG1, stronger effect = lower value 1.07 | S. cerevisiae deletion strains, locus YLR221C, strain rsa3, stronger effect = lower value 0.97 | S. cerevisiae deletion strains, locus YLR258W, strain gsy2, stronger effect = lower value 1.01 | S. cerevisiae deletion strains, locus YLR262C, strain YPT6 (second series), stronger effect = lower value 1.04 | S. cerevisiae deletion strains, locus YLR262C, strain YPT6, stronger effect = lower value 1.05 | S. cerevisiae deletion strains, locus YLR268W, strain sec22, stronger effect = lower value 1.02 | S. cerevisiae deletion strains, locus YLR320W, strain mms22, stronger effect = lower value 1 | S. cerevisiae deletion strains, locus YLR330W, strain CHS5, stronger effect = lower value 0.994 | S. cerevisiae deletion strains, locus YLR342W, strain FKS1 (second series), stronger effect = lower value 0.973 | S. cerevisiae deletion strains, locus YLR342W, strain FKS1, stronger effect = lower value 1.03 | S. cerevisiae deletion strains, locus YLR357W, strain rsc2, stronger effect = lower value 1 | S. cerevisiae deletion strains, locus YLR370C, strain arc18, stronger effect = lower value 1.02 | S. cerevisiae deletion strains, locus YLR371W, strain rom2, stronger effect = lower value 0.993 | S. cerevisiae deletion strains, locus YLR384C, strain iki3, stronger effect = lower value 0.998 | S. cerevisiae deletion strains, locus YLR418C, strain cdc73, stronger effect = lower value 1.02 | S. cerevisiae deletion strains, locus YML016C, strain PPZ1, stronger effect = lower value 0.991 | S. cerevisiae deletion strains, locus YML032C, strain rad52, stronger effect = lower value 0.981 | S. cerevisiae deletion strains, locus YML120C, strain ndi1, stronger effect = lower value 1.04 | S. cerevisiae deletion strains, locus YML124C, strain tub3, stronger effect = lower value 0.992 | S. cerevisiae deletion strains, locus YMR058W, strain fet3, stronger effect = lower value 1.03 | S. cerevisiae deletion strains, locus YMR078C, strain ctf18, stronger effect = lower value 0.985 | S. cerevisiae deletion strains, locus YMR125W, strain sto1, stronger effect = lower value 1.01 | S. cerevisiae deletion strains, locus YMR129W, stronger effect = lower value 1.01 | S. cerevisiae deletion strains, locus YMR205C, strain PFK2, stronger effect = lower value 1.04 | S. cerevisiae deletion strains, locus YMR223W, strain ubp8, stronger effect = lower value 0.988 | S. cerevisiae deletion strains, locus YMR231W, strain pep5, stronger effect = lower value 1 | S. cerevisiae deletion strains, locus YMR263W, strain SAP30, stronger effect = lower value 1.04 | S. cerevisiae deletion strains, locus YMR307W, strain GAS1, stronger effect = lower value 0.96 | S. cerevisiae deletion strains, locus YNL067W, strain RPL9B, stronger effect = lower value 1.05 | S. cerevisiae deletion strains, locus YNL071W, strain lat1, stronger effect = lower value 1 | S. cerevisiae deletion strains, locus YNL128W, strain TEP1, stronger effect = lower value 1.03 | S. cerevisiae deletion strains, locus YNL153C, strain GIM3, stronger effect = lower value 1.01 | S. cerevisiae deletion strains, locus YNL183C, strain NPR1, stronger effect = lower value 0.994 | S. cerevisiae deletion strains, locus YNL209W, strain ssb2, stronger effect = lower value 1 | S. cerevisiae deletion strains, locus YNL233W, strain BNI4, stronger effect = lower value 1.01 | S. cerevisiae deletion strains, locus YNL248C, strain rpa49, stronger effect = lower value 0.991 | S. cerevisiae deletion strains, locus YNL250W, strain rad50, stronger effect = lower value 1.01 | S. cerevisiae deletion strains, locus YNL271C, strain bni1, stronger effect = lower value 1 | S. cerevisiae deletion strains, locus YNL298W, strain CLA4, stronger effect = lower value 0.992 | S. cerevisiae deletion strains, locus YNL307C, strain MCK1, stronger effect = lower value 0.985 | S. cerevisiae deletion strains, locus YNL322C, strain KRE1 (second series), stronger effect = lower value 1.02 | S. cerevisiae deletion strains, locus YNL322C, strain KRE1, stronger effect = lower value 1.01 | S. cerevisiae deletion strains, locus YNR049C, strain mso1, stronger effect = lower value 1.01 | S. cerevisiae deletion strains, locus YNR052C, strain pop2, stronger effect = lower value 0.984 | S. cerevisiae deletion strains, locus YOL006C, strain TOP1, stronger effect = lower value 1.09 | S. cerevisiae deletion strains, locus YOL012C, strain htz1 0.782 | S. cerevisiae deletion strains, locus YOL147C, strain pex11, stronger effect = lower value 0.996 | S. cerevisiae deletion strains, locus YOR001W, strain rrp6, stronger effect = lower value 1.02 | S. cerevisiae deletion strains, locus YOR061W, strain CKA2, stronger effect = lower value 1 | S. cerevisiae deletion strains, locus YOR069W, strain VPS5, stronger effect = lower value 0.992 | S. cerevisiae deletion strains, locus YOR070C, strain gyp1, stronger effect = lower value 1 | S. cerevisiae deletion strains, locus YOR080W, strain dia2, stronger effect = lower value 1.02 | S. cerevisiae deletion strains, locus YOR083W, strain WHI5, stronger effect = lower value 1.02 | S. cerevisiae deletion strains, locus YOR106W, strain vam3, stronger effect = lower value 1.05 | S. cerevisiae deletion strains, locus YOR136W, strain idh2, stronger effect = lower value 0.988 | S. cerevisiae deletion strains, locus YOR144C, strain elg1, stronger effect = lower value 0.989 | S. cerevisiae deletion strains, locus YOR184W, strain ser1, stronger effect = lower value 1 | S. cerevisiae deletion strains, locus YOR231W, strain MKK1, stronger effect = lower value 1.04 | S. cerevisiae deletion strains, locus YOR265W, strain rbl2, stronger effect = lower value 1.01 | S. cerevisiae deletion strains, locus YOR270C, strain vph1, stronger effect = lower value 1 | S. cerevisiae deletion strains, locus YOR290C, strain snf2, stronger effect = lower value 0.969 | S. cerevisiae deletion strains, locus YOR316C, strain cot1, stronger effect = lower value 0.988 | S. cerevisiae deletion strains, locus YPL051W, strain arl3, stronger effect = lower value 1.01 | S. cerevisiae deletion strains, locus YPL055C, strain LGE1, stronger effect = lower value 1.07 | S. cerevisiae deletion strains, locus YPL078C, strain atp4, stronger effect = lower value 1.06 | S. cerevisiae deletion strains, locus YPL106C, strain sse1, stronger effect = lower value 1.04 | S. cerevisiae deletion strains, locus YPL240C, strain hsp82, stronger effect = lower value 1.01 | S. cerevisiae deletion strains, locus YPL241C, strain CIN2, stronger effect = lower value 1 | S. cerevisiae deletion strains, locus YPL256C, strain CLN2, stronger effect = lower value 1.04 | S. cerevisiae deletion strains, locus YPR119W, strain clb2, stronger effect = lower value 1 | S. cerevisiae deletion strains, locus YPR141C, strain kar3, stronger effect = lower value 0.993 | S. cerevisiae deletion strains, locus YPR163C, strain tif3, stronger effect = lower value 0.994 | S. cerevisiae deletion strains, locus YPR167C, strain met16, stronger effect = lower value 0.995 | S. cerevisiae deletion strains, strain wtn01, stronger effect = lower value 0.999 | S. cerevisiae strains, strain wild type, stronger effect = lower value 1.03

Source: PubChem BioAssay AID1159580 (chemical genetic matrix, 2015)
